Measured values: PubChem BioAssay (NCI)
This is part of a sample that, as a whole, favours compounds with a hit. Of some 79,000 tested, about 15% had one in any assay. Active and inactive are the calls of the source. Rule as the data show it: active = growth inhibition above about 70%; inactive = the rest.

Key:
[1] = NCI Yeast Anticancer Drug Screen. Data for the rad52 strain (AID 147);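 also: 0% = growth of vehicle-treated control cultures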; settings: S. cerevisiae rad52 mutant growth inhibition, hits give high values
In short: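 Inhibition of yeast growth, referenced to vehicle controls, was the measured output for a strain with defective DNA damage repair.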

[2] = NCI Yeast Anticancer Drug Screen. Data for the wt1 strain (AID 149);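 also: 0% = growth of vehicle-treated wt1 cultures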; settings: S. cerevisiae wt1 strain (SPY 50644) growth inhibition, hits give high values
In short: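 The wt1 strain was treated with compounds, and growth was compared with vehicle-treated cultures to give inhibition.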

[3] = NCI Yeast Anticancer Drug Screen. Data for the rad50EPP+ strain (AID 151);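 also: 0% = growth of vehicle-treated control cultures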; settings: S. cerevisiae rad50 mutant strain, hits give high values
In short: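 Genetically defined yeast (rad50EPP+, DNA damage repair alteration) is grown with compound, and inhibition of growth is expressed relative to vehicle-treated controls.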

[4] = NCI Yeast Anticancer Drug Screen. Data for the rad50 strain (AID 155);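 also: 0% = growth of vehicle-only cultures of the same strain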; settings: S. cerevisiae rad50 strain growth inhibition, hits give high values
In short: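 Cells are treated with compound, grown, and their growth is then scored against vehicle-only cultures of the same repair-deficient yeast strain.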

[5] = NCI Yeast Anticancer Drug Screen. Data for the mec2-1 strain (AID 157); settings: S. cerevisiae mec2-1 strain, hits give high values
In short: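 Each compound was tested on mec2-1 yeast, a strain altered in DNA damage repair or cell cycle control. Growth inhibition is reported relative to vehicle.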

[6] = NCI Yeast Anticancer Drug Screen. Data for the sgs1 mgt1 strain (AID 161);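 also: 0% = growth of cultures given vehicle only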; settings: S. cerevisiae sgs1 mgt1 strain, hits give high values
In short: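 Mutant yeast exposed to compound; growth scored against vehicle-only wells.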

[7] = NCI Yeast Anticancer Drug Screen. Data for the CLN2oe strain (AID 163);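 also: 0% = growth of vehicle-only control cultures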; settings: S. cerevisiae CLN2oe strain, hits give high values
In short: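 First, the altered yeast strain was treated with each compound; second, its growth was measured; finally, inhibition was derived by comparison with vehicle controls.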

[8] = NCI Yeast Anticancer Drug Screen. Data for the cln2 rad14 strain (AID 165);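 also: 0% = growth equal to vehicle treated cultures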; settings: S. cerevisiae cln2 rad14 strain, hits give high values
In short: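 Test compounds were added to cln2 rad14 yeast cultures; inhibition of growth was then determined by comparison with vehicle treatment.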

[9] = NCI Yeast Anticancer Drug Screen. Data for the bub3 strain (AID 167); settings: S. cerevisiae bub3 mutant strain, hits give high values
In short: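 Part of a panel of yeast mutants defective in DNA damage repair or cell cycle regulation. Each strain is grown with compound, and inhibition is calculated relative to solvent-treated cultures.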

[10] = NCI Yeast Anticancer Drug Screen. Data for the wt2 strain (AID 169);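 also: 0% = growth of vehicle-treated yeast cultures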; settings: S. cerevisiae wt2 strain growth inhibition, hits give high values
In short: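 The panel's yeast strains carry defined changes in DNA repair or cell cycle genes. Each strain is grown with compound, and growth loss is scored relative to vehicle.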

[11] = NCI Yeast Anticancer Drug Screen. Data for the mlh1 strain (AID 171);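 also: 0% = growth of vehicle-treated control cultures of the same strain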; settings: S. cerevisiae mlh1 strain growth inhibition, hits give high values
In short: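 Inhibition values reflect reduced yeast growth in the presence of compound, referenced to vehicle controls, using a strain chosen for its alteration in DNA repair or cell cycle control.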

[12] = NCI Yeast Anticancer Drug Screen. Data for the sgs1 strain (AID 173);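 also: 0% = growth of vehicle-only control cultures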; settings: S. cerevisiae sgs1 mutant, hits give high values
In short: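 Vehicle-treated cultures served as reference for growth inhibition of a yeast strain altered in DNA damage repair or cell cycle control after compound exposure.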

[13] = NCI Yeast Anticancer Drug Screen. Data for the mlh1 rad18 strain (AID 175); settings: S. cerevisiae mlh1 rad18 strain growth inhibition, hits give high values
In short: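 Inhibition values reflect reduced growth of mutant yeast versus vehicle-treated controls following compound exposure; the mutations affect DNA damage repair.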

[14] = NCI Yeast Anticancer Drug Screen. Data for the rad18 strain (AID 177); settings: S. cerevisiae rad18 mutant growth inhibition, hits give high values
In short: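 Steps: expose repair-mutant yeast to compound; measure growth; express as inhibition relative to vehicle control.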

[15] = at 5.0 µM (retest, dose inferred, filed as 0.5)
[16] = at 50.0 µM (retest, dose inferred, filed as 5.0)

Measured: growth inhibition

COC(=O)c1n[nH]c(C)c1N=NN(C)CCC#N
active: [1]; at 3.7 µM 91% | [1]; at 11.0 µM 97% | [1]; at 33.0 µM 98% | [1]; at 100.0 µM 99% | [2]; at 11.0 µM 97% | [2]; at 33.0 µM 99% | [2]; at 100.0 µM 99% | [3]; at 3.7 µM 77% | [3]; at 11.0 µM 95% | [3]; at 33.0 µM 97% | [3]; at 100.0 µM 99% | [4]; at 3.7 µM 81% | [4]; at 11.0 µM 96% | [4]; at 33.0 µM 98% | [4]; [16] 96% | [4]; at 50.0 µM 98.5% | [4]; at 100.0 µM 99% | [5]; at 11.0 µM 99% | [5]; at 33.0 µM 99% | [5]; [16] 98% | [5]; at 50.0 µM 99.2% | [5]; at 100.0 µM 99% | [6]; [16] 96% | [6]; at 50.0 µM 98.8% | [7]; at 11.0 µM 95% | [7]; at 33.0 µM 99% | [7]; at 100.0 µM 99% | [8]; [16] 98% | [8]; at 50.0 µM 97.8% | [9]; at 11.0 µM 80% | [9]; at 33.0 µM 99% | [9]; [16] 97% | [9]; at 50.0 µM 99% | [9]; at 100.0 µM 98% | [10]; at 11.0 µM 99% | [10]; at 33.0 µM 99% | [10]; at 100.0 µM 99% | [11]; at 11.0 µM 98% | [11]; at 33.0 µM 99% | [11]; at 100.0 µM 99% | [12]; at 3.7 µM 70% | [12]; at 11.0 µM 99% | [12]; at 33.0 µM 99% | [12]; at 100.0 µM 99% | [13]; [16] 97% | [13]; at 50.0 µM 98.8% | [14]; at 11.0 µM 95% | [14]; at 33.0 µM 98% | [14]; at 100.0 µM 99%
inactive: [1]; at 1.2 µM 46% | [2]; at 1.2 µM -6% | [2]; at 3.7 µM -5% | [3]; at 1.2 µM 26% | [4]; at 1.2 µM 18% | [4]; [15] 69% | [5]; at 1.2 µM 2% | [5]; at 3.7 µM 3% | [5]; [15] -31% | [6]; [15] -11% | [7]; at 1.2 µM -2% | [7]; at 3.7 µM -3% | [8]; [15] -41% | [9]; at 1.2 µM -21% | [9]; at 3.7 µM -16% | [9]; [15] -71% | [10]; at 1.2 µM 0% | [10]; at 3.7 µM 11% | [11]; at 1.2 µM 7% | [11]; at 3.7 µM 0% | [12]; at 1.2 µM 15% | [13]; [15] -49% | [14]; at 1.2 µM 16% | [14]; at 3.7 µM 68%

c1ccc(N2N=C3N(c4ccccc4)C2N3c2ccccc2)cc1
active: [1]; at 100.0 µM 93% | [2]; at 100.0 µM 93% | [4]; at 33.0 µM 70% | [4]; [16] 97% | [4]; at 50.0 µM 81% | [4]; at 100.0 µM 92% | [5]; [16] 98% | [5]; at 100.0 µM 93% | [6]; at 50.0 µM 81% | [7]; at 100.0 µM 92% | [8]; [16] 75% | [9]; at 33.0 µM 80% | [9]; [16] 81% | [9]; at 50.0 µM 82.5% | [9]; at 100.0 µM 92% | [10]; at 100.0 µM 94% | [11]; at 100.0 µM 93% | [12]; at 100.0 µM 93% | [13]; [16] 99% | [13]; at 50.0 µM 77.5% | [14]; at 100.0 µM 94%
inactive: [1]; at 1.2 µM -19% | [1]; at 3.7 µM -14% | [1]; at 11.0 µM 4% | [1]; at 33.0 µM 57% | [2]; at 1.2 µM -46% | [2]; at 3.7 µM -41% | [2]; at 11.0 µM -16% | [2]; at 33.0 µM 34% | [3]; at 1.2 µM -13% | [3]; at 3.7 µM -8% | [3]; at 11.0 µM -5% | [3]; at 33.0 µM 6% | [3]; at 100.0 µM 1% | [4]; at 1.2 µM 1% | [4]; at 3.7 µM 7% | [4]; [15] 43% | [4]; at 11.0 µM 26% | [5]; at 1.2 µM -19% | [5]; at 3.7 µM -22% | [5]; [15] 35% | [5]; at 11.0 µM 3% | [5]; at 33.0 µM 44% | [5]; at 50.0 µM 69.2% | [6]; [15] -16% | [6]; [16] 57% | [7]; at 1.2 µM -12% | [7]; at 3.7 µM -7% | [7]; at 11.0 µM -10% | [7]; at 33.0 µM 51% | [8]; [15] 28% | [8]; at 50.0 µM 59.5% | [9]; at 1.2 µM -6% | [9]; at 3.7 µM -1% | [9]; [15] 28% | [9]; at 11.0 µM 29% | [10]; at 1.2 µM -17% | [10]; at 3.7 µM -7% | [10]; at 11.0 µM 1% | [10]; at 33.0 µM 44% | [11]; at 1.2 µM -28% | [11]; at 3.7 µM -22% | [11]; at 11.0 µM -7% | [11]; at 33.0 µM 37% | [12]; at 1.2 µM 2% | [12]; at 3.7 µM -29% | [12]; at 11.0 µM 2% | [12]; at 33.0 µM 41% | [13]; [15] 38% | [14]; at 1.2 µM 12% | [14]; at 3.7 µM 10% | [14]; at 11.0 µM -3% | [14]; at 33.0 µM 60%
